This is part of a sample that, as a whole, favours compounds with a hit. Of some 83,000 tested, about 20% had one in any assay.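 Compound tested at a single concentration for 48 hours in 96-well plates; a percent growth value below 10 was scored as active.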 Calls of active or inactive are those of the source.
Key:
Test in all cases: NCI-60 one-dose screen, 48 h (100 = growth as untreated, 0 = no growth, -100 = all killed)
Details in all cases: 10 µM unless noted
NCI-H23 lung = system: NCI-H23 lung
NCI-H226 lung = system: NCI-H226 lung
NCI-H322M lung = system: NCI-H322M lung
HOP-62 NSCLC = system: HOP-62 NSCLC
NCI-H460 lung = system: NCI-H460 lung
HOP-92 NSCLC = system: HOP-92 NSCLC
NCI-H522 lung = system: NCI-H522 lung
A549/ATCC NSCLC = system: A549/ATCC NSCLC
786-0 renal = system: 786-0 renal

Measured: growth

Cc1cc2c(F)c(Oc3ncnc(Nc4ccc(N5C[C@@H](C)N[C@@H](C)C5)cc4)c3C#N)cc(F)c2[nH]1
inactive: NCI-H23 lung 75% | NCI-H226 lung 74.1% | NCI-H322M lung 47.9% | HOP-62 NSCLC 75.8% | HOP-92 NSCLC 89.1% | A549/ATCC NSCLC 13.7%
active: NCI-H460 lung 6.38% | NCI-H522 lung -21.8%

O=C(CCl)N1c2cccc3cccc(c23)N(C(=O)CCl)C1c1cn(-c2ccccc2)nc1-c1cccc([N+](=O)[O-])c1
inactive: NCI-H23 lung 90.1% | NCI-H226 lung 98.8% | NCI-H322M lung 104% | HOP-62 NSCLC 94.5% | NCI-H460 lung 103% | HOP-92 NSCLC 117% | NCI-H522 lung 77.1% | A549/ATCC NSCLC 107% | 786-0 renal 95.5%

CCCN1CCN(c2ccc3nc(-c4ccc5nc(-c6ccc(OCC)c(OCC)c6)[nH]c5c4)[nH]c3c2)CC1
active: NCI-H23 lung -53.3% | NCI-H226 lung -58.2% | NCI-H322M lung -18.7% | HOP-62 NSCLC -64.9% | NCI-H460 lung -80.3% | NCI-H522 lung -44.8% | A549/ATCC NSCLC -50.2% | 786-0 renal -89%
inactive: HOP-92 NSCLC 40.5%

O=C(NCCN1CCC(O)CC1)c1cc2c(o1)C(=O)c1ccccc1C2=O
active: NCI-H23 lung -50.9% | NCI-H226 lung -77.5% | NCI-H322M lung -98.6% | HOP-62 NSCLC -66.6% | NCI-H460 lung -75.9% | HOP-92 NSCLC -67.4% | NCI-H522 lung -56.3% | A549/ATCC NSCLC -57.7% | 786-0 renal -78.3%

Cc1cc(-c2ccc(N(C)C)cc2)c2sc(=O)[nH]c2n1
inactive: NCI-H23 lung 82.6% | NCI-H226 lung 64.6% | NCI-H322M lung 78.1% | HOP-62 NSCLC 70.2% | NCI-H460 lung 65.2% | HOP-92 NSCLC 85.5% | NCI-H522 lung 56.5% | A549/ATCC NSCLC 66% | 786-0 renal 77.2%

CCCCNC(=O)NS(=O)(=O)c1ccc(N2N=C(c3ccc(C)cc3C)CC2c2ccc(N(C)C)cc2)cc1 (stereo not given)
inactive: NCI-H23 lung 69.5% | NCI-H226 lung 82.9% | NCI-H322M lung 87.4% | HOP-62 NSCLC 88.6% | NCI-H460 lung 39.2% | HOP-92 NSCLC 71.5% | NCI-H522 lung 50% | A549/ATCC NSCLC 40.6% | 786-0 renal 53.1%

CC(C)CCC[C@@H](C)[C@H]1CCC2C3=CCC4C(=O)C=CC(=O)C4C3CC[C@@]21C (stereo not given in full)
active: NCI-H23 lung 8.4% | NCI-H460 lung 2.88% | HOP-92 NSCLC -28.9% | NCI-H522 lung -46.1% | A549/ATCC NSCLC 8.75% | 786-0 renal -5.66%
inactive: NCI-H226 lung 42% | NCI-H322M lung 42.6% | HOP-62 NSCLC 12.1%

NC(=O)c1c(NC(=O)c2ccc(C(F)(F)F)cc2Cl)sc2c1CCC(=O)C2
inactive: NCI-H322M lung 14% | 786-0 renal 17.1%
active: NCI-H23 lung -7.98% | NCI-H226 lung -22.6% | HOP-62 NSCLC 1.14% | NCI-H460 lung 0.92% | HOP-92 NSCLC -61.7% | NCI-H522 lung -25.6% | A549/ATCC NSCLC 9.42%

O=C(NC1CCOCC1)c1ccc2c(c1)CN(c1ncc(Cc3cccc(-n4cccn4)c3)s1)CC2
inactive: NCI-H23 lung 57.7% | NCI-H226 lung 62% | NCI-H322M lung 87.8% | HOP-62 NSCLC 104% | NCI-H460 lung 79.9% | HOP-92 NSCLC 44.9% | NCI-H522 lung 38.8% | A549/ATCC NSCLC 76% | 786-0 renal 68.7%

Cc1ccc(NC(=O)C(Cl)Cl)cc1
inactive: NCI-H23 lung 95.8% | NCI-H226 lung 79.1% | NCI-H322M lung 84.1% | HOP-62 NSCLC 98.4% | NCI-H460 lung 102% | HOP-92 NSCLC 98.2% | NCI-H522 lung 80.9% | A549/ATCC NSCLC 90.8% | 786-0 renal 104%

CN(C)c1ccc(/C=N/NC(=O)COc2cc(=O)n(C)c3ccccc23)cc1
inactive: NCI-H23 lung 93.5% | NCI-H226 lung 105% | NCI-H322M lung 105% | HOP-62 NSCLC 95.7% | NCI-H460 lung 110% | HOP-92 NSCLC 93.5% | NCI-H522 lung 96.7% | A549/ATCC NSCLC 110% | 786-0 renal 105%

N#C/C(=C\c1ccc(Br)cc1)n1nnc2cc(Cl)c(Cl)cc21
inactive: NCI-H23 lung 32.3% | NCI-H226 lung 36.3% | NCI-H322M lung 56.7% | HOP-62 NSCLC 53.1% | NCI-H460 lung 56.7% | HOP-92 NSCLC 33.2% | A549/ATCC NSCLC 67.4% | 786-0 renal 43.8%
active: NCI-H522 lung 6.95%

CCCCCCCCN(CCCCCCCC)C(=N)c1ccnc2ccccc12
active: NCI-H23 lung -66.4% | NCI-H322M lung -64.5% | HOP-62 NSCLC -85.7% | NCI-H460 lung -78% | HOP-92 NSCLC -21.2% | NCI-H522 lung -74.7% | A549/ATCC NSCLC -82.5% | 786-0 renal -100%
inactive: NCI-H226 lung 56.5%

C[C@@H]1C(=O)N(C[C@H](Cc2ccccc2)N(Cc2ccccc2)Cc2ccccc2)[C@]1(Cc1ccccc1)C(=O)OC(C)(C)C
inactive: NCI-H23 lung 42% | NCI-H226 lung 47.8% | NCI-H322M lung 87.9% | HOP-62 NSCLC 81.6% | NCI-H460 lung 54% | HOP-92 NSCLC 46.3% | NCI-H522 lung 50.9% | A549/ATCC NSCLC 60% | 786-0 renal 72.6%

N#Cc1c(N)n2c(nc1=Nc1ccc(Cl)cc1)sc1cc(Cl)ccc12
inactive: NCI-H23 lung 66.6% | NCI-H226 lung 36.7% | NCI-H322M lung 91% | HOP-62 NSCLC 96.9% | NCI-H460 lung 95.1% | HOP-92 NSCLC 76.6% | NCI-H522 lung 93% | A549/ATCC NSCLC 75.4% | 786-0 renal 51.4%

C[C@@H]1C(=O)N(C[C@@H](Cc2ccccc2)NC(=O)OCc2ccccc2)[C@]1(Cc1ccccc1)C(=O)OCc1ccccc1
inactive: NCI-H23 lung 37.1% | NCI-H226 lung 36.3% | NCI-H322M lung 56.4% | HOP-62 NSCLC 67.3% | NCI-H460 lung 38.3% | HOP-92 NSCLC 30.1% | NCI-H522 lung 44.3% | A549/ATCC NSCLC 22.8% | 786-0 renal 52.9%

Clc1ccc2c(NCCCN3CCN(c4nc(N5CCOCC5)nc5ccccc45)CC3)ccnc2c1
inactive: NCI-H23 lung 73.8% | NCI-H226 lung 75.7% | NCI-H322M lung 30% | HOP-62 NSCLC 42.6% | HOP-92 NSCLC 12.2% | NCI-H522 lung 13% | A549/ATCC NSCLC 24%
active: NCI-H460 lung 4.92% | 786-0 renal -36%

C=CCN1C(=O)[C@]2(SC1=S)[C@H](c1cccc(Cl)c1)CN(C)[C@]21C(=O)NC2C=CC(Cl)=C[C@H]21 (stereo not given in full)
active: HOP-92 NSCLC -6.48%
inactive: NCI-H23 lung 45.7% | NCI-H226 lung 43.4% | NCI-H322M lung 87.2% | HOP-62 NSCLC 63.9% | NCI-H460 lung 55.3% | NCI-H522 lung 41.3% | A549/ATCC NSCLC 41.9% | 786-0 renal 24.8%

COc1cc2c(cc1OC)-c1ccc3cc4c(cc3c1N(CCCN(C)C)C2)OCO4
active: HOP-92 NSCLC 9.04%
inactive: NCI-H23 lung 48.7% | NCI-H226 lung 57.6% | NCI-H322M lung 51.3% | HOP-62 NSCLC 38% | NCI-H460 lung 14.6% | NCI-H522 lung 19.5% | A549/ATCC NSCLC 20.2% | 786-0 renal 35%

c1ccc2c(c1)ncn2-c1nc2ccccc2n2c1nc1ccccc12
inactive: NCI-H23 lung 67.1% | NCI-H226 lung 78.4% | NCI-H322M lung 62.9% | HOP-62 NSCLC 50.1% | NCI-H460 lung 52.1% | HOP-92 NSCLC 88.5% | NCI-H522 lung 81.6% | A549/ATCC NSCLC 81.7% | 786-0 renal 98.3%

O=C1Nc2ccccc2/C1=N/N=C/c1c[nH]c2ccccc12
inactive: NCI-H23 lung 82% | NCI-H226 lung 62.7% | NCI-H322M lung 72.9% | HOP-62 NSCLC 67.3% | NCI-H460 lung 63% | HOP-92 NSCLC 75.2% | NCI-H522 lung 69.2% | A549/ATCC NSCLC 78.4% | 786-0 renal 91.9%

COc1ccc(/C(C)=C(\c2ccc(Cl)cc2)c2ccc(OCCCN(C)C)cc2)cc1F
active: NCI-H460 lung -3.98%
inactive: NCI-H23 lung 78.1% | NCI-H226 lung 98% | NCI-H322M lung 67.6% | HOP-62 NSCLC 52.8% | HOP-92 NSCLC 92% | NCI-H522 lung 77% | A549/ATCC NSCLC 57.2% | 786-0 renal 62.2%

C=C1C(=O)O[C@H]2[C@H]1CC/C(Cn1cc(CNCCc3c[nH]c4ccc(Cl)cc34)nn1)=C\CC[C@@]1(C)O[C@@H]21
inactive: NCI-H23 lung 92.9% | NCI-H226 lung 91.1% | NCI-H322M lung 85.7% | HOP-62 NSCLC 78.7% | NCI-H460 lung 99% | A549/ATCC NSCLC 84.1% | 786-0 renal 67.4%
active: HOP-92 NSCLC -7.88% | NCI-H522 lung -91%

N#Cc1c(NC(=O)c2cccc(C(F)(F)F)c2)sc2c1CCC(=O)C2
inactive: NCI-H226 lung 13.6% | NCI-H322M lung 66.1% | A549/ATCC NSCLC 14.6% | 786-0 renal 13.1%
active: NCI-H23 lung 0.847% | HOP-62 NSCLC 4.66% | NCI-H460 lung 3.47% | HOP-92 NSCLC -28.5% | NCI-H522 lung -15.2%

O=C1CSC(c2ccccc2)N1c1ccccc1 (stereo not given)
inactive: NCI-H23 lung 99.7% | NCI-H226 lung 96.2% | NCI-H322M lung 90.4% | HOP-62 NSCLC 116% | NCI-H460 lung 103% | HOP-92 NSCLC 82.4% | NCI-H522 lung 104% | A549/ATCC NSCLC 103% | 786-0 renal 105%

N#Cc1c(NC(=O)c2ccccc2I)sc2c1CCCC2
inactive: NCI-H23 lung 73.4% | NCI-H226 lung 41.7% | NCI-H322M lung 88.5% | HOP-62 NSCLC 42.2% | NCI-H460 lung 17.8% | HOP-92 NSCLC 71.6% | NCI-H522 lung 24.6% | A549/ATCC NSCLC 53.6% | 786-0 renal 52.2%

Cl.Fc1c[c-]c(-c2ccccn2)c(F)c1.[Pt].c1ccc([PH+](C[PH+](c2ccccc2)c2ccccc2)c2ccccc2)cc1
active: NCI-H23 lung -78.1% | NCI-H226 lung -65.9% | NCI-H322M lung -98.3% | HOP-62 NSCLC -55.4% | NCI-H460 lung -63.5% | HOP-92 NSCLC -74.2% | NCI-H522 lung -60.1% | A549/ATCC NSCLC -58.5% | 786-0 renal -68.1%

[2H]c1nc(Nc2ncc(F)c(-c3cc(F)c4nc(C)n(C(C)C)c4c3)n2)c([2H])c([2H])c1CN1CCN(C([2H])([2H])C([2H])([2H])[2H])CC1
inactive: NCI-H23 lung 50.6% | NCI-H226 lung 49.1% | NCI-H322M lung 44.6% | HOP-62 NSCLC 47% | NCI-H460 lung 53.1% | HOP-92 NSCLC 66.9% | NCI-H522 lung 58.1% | A549/ATCC NSCLC 38.8% | 786-0 renal 39%

CCOC(=O)c1ccc(NC(=O)CCCN(CC)CC)cc1
inactive: NCI-H23 lung 95.4% | NCI-H226 lung 103% | NCI-H322M lung 92.4% | HOP-62 NSCLC 101% | NCI-H460 lung 107% | HOP-92 NSCLC 78% | NCI-H522 lung 63.6% | A549/ATCC NSCLC 90.5% | 786-0 renal 87.2%

Reference: PubChem BioAssay (NCI)
